Compound activity as filed in PubChem BioAssay.
TGFb inhibitor – qHTS for Inhibitors of TGF-b | HepG2 CAGA-GFP TGF-b/SMAD3 reporter, GFP fluorescence, 18 h; TGF-beta stimulated, 500 pg/mL final | Potency, µM (doses to about 46.1 µM), actives largely listed as inhibitors | hit rate 1.2% among 410,000; further: nearly all actives have a fitted effect of over 65% in size
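First, reporter cells (HEPG2 CAGA-GFP) rested 2 h at 37 degrees C. Next, compounds were pinned in and TGF-beta added to 500 pg/mL final. After 18 h, GFP was imaged per cell and summed per well.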
ATXN viability – Viability Counterscreen for Primary qHTS for Inhibitors of ATXN expression | S2 cells (HEK-293 line with an ATXN2-luciferase reporter) viability, CellTiter-Fluor protease fluorescence, 24 h | Potency, µM (top dose mostly 56.7 µM), actives largely listed as cytotoxic | hit rate 0.49% among 400,000 | AID 651635, 2014; further: nearly all actives have a fitted effect of over 40% in size
A549 tox – Nrf2 qHTS screen for inhibitors: counterscreen for cytotoxicity; Potency, µM (doses to about 46 µM), actives largely listed as inhibitors; hit rate 0.16% among 390,000; A549 ARE-Fluc cells, CellTiter-Fluor viability, 18-24 h
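Cytotoxicity counterscreen: CellTiter-Fluor fluorescence was measured in A549 ARE_Fluc cells after 18-24 h of compound exposure in a concentration series. The subsequent BugLite luminescent read reports ARE-luciferase activity.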
HepG2 tox – qHTS for Inhibitors of TGF-b: Cytotox Counterscreen; HepG2 CAGA-GFP viability, ATP luminescence, 18 h; Potency, µM (top dose mostly 46.1 µM), actives largely listed as cytotoxic; hit rate 0.76% among 410,000; AID 588856, 2011
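CellTiter-Glo luminescence gave cytotoxicity after 18 hours at 37 degrees C. The cells were HepG2 CAGA-GFP in 1% FBS DMEM, stimulated with 500 pg/mL TGF-beta after compound addition. %Activity was normalised to no-cell wells (complete cell-killing) and DMSO (no toxicity), and curves were fitted and classified.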
Nrf2 block – Nrf2 qHTS screen for inhibitors | hit rate 2.1% among 360,000 | AID 504444, 2011 | Potency, µM (titrated, usually from 46 µM), most hits filed as inhibitors | A549 ARE-Fluc reporter, luciferase luminescence, 18-24 h; further: nearly all actives have a fitted effect of over 60% in size
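Reporter: ARE-Fluc in A549. Exposure: 18-24 h, 37 °C, 5% CO2, 5% FBS OPTI-MEM. Readouts: fluorescent cytotoxicity (CellTiter-Fluor), then luminescent Nrf2 signal after BugLite.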
ATXN2 expr inh – Primary qHTS for Inhibitors of ATXN expression; HEK-293 ATXN2-luciferase reporter, luminescence, 24 h; Potency, µM (series often up to 57 µM), most hits filed as inhibitors; hit rate 0.72% among 360,000; further: nearly all actives have a fitted effect of over 55% in size
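ATXN2-luciferase reporter cells (luciferase flanked by upstream and downstream ATXN2 gene portions) were treated 24 h at 37 °C with compounds at up to 57 uM. SteadyGlo luminescence gave expression; GF-AFC fluorescence gave viability.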
Each line names hits and unclear results; the compound was inactive in the other large screens. Sampled rows, rich in hits. Any-hit rate of the full collection: about 3.8%. The call rests on the fitted dose curve; in most records, active means well fitted curve in the direction sought with a large enough effect; inconclusive means small, poorly fitted or top-dose-only effect, or another doubt; inactive means no such curve, though single readings can be large; an effect the other way counts as inactive or inconclusive.

Cc1ccc(-c2csc(C(O)(c3ccccc3)C(F)(F)F)n2)cc1C (stereo unspecified)	TGFb inhibitor inconclusive, ATXN viability inconclusive (no result: A549 tox, Nrf2 block)
Cc1c(N2C(=O)/C(=C/c3ccc(N(C)C)cc3)N(C)C2=S)c(=O)n(-c2ccccc2)n1C	ATXN viability 13µM, A549 tox 23µM
CC1=C(C(=O)OC(C)C)C(c2cccc([N+](=O)[O-])c2)C(C(=O)OC2CN(C(c3ccccc3)c3ccccc3)C2)=C(N)N1 (stereo unspecified)	ATXN viability 35.5µM, ATXN2 expr inh 31.6µM (no result: TGFb inhibitor, A549 tox, HepG2 tox, Nrf2 block)
N#CC(C#N)=C1C(=O)N(CCN2CCOCC2)c2ccccc21	TGFb inhibitor inconclusive, ATXN viability inconclusive, HepG2 tox 22µM
CCc1ccc(-n2nc(C)c3c(C(=O)Nc4cc(OC)cc(OC)c4)cc(C)nc32)cc1	none
OC1(c2ccccc2)CCN(Cc2ccccc2)CC1	none
CC1=C(C(=O)OCc2ccc(C)cc2)C(c2ccccc2C(F)(F)F)CC(=O)N1 (stereo unspecified)	TGFb inhibitor inconclusive
CC1CCc2onc(C(=O)N3CCN(c4ccc(Cl)cc4)CC3)c2C1 (stereo unspecified)	Nrf2 block 20.6µM (no result: ATXN viability, ATXN2 expr inh)
CC1=C(C(=O)Nc2ccccc2)C(c2cccnc2)n2nc(SCc3ccccc3Cl)nc2N1 (stereo unspecified)	none
Cc1ccc(N2CCN(C(=O)CCS(=O)(=O)c3cc4c(cc3Cl)NC(=O)CO4)CC2)c(C)c1	TGFb inhibitor inconclusive, ATXN viability inconclusive, Nrf2 block 26µM
COC(=O)c1c(NC(=O)CN2C(=O)NC3(CCCCC3C)C2=O)sc2c1CCC2 (stereo unspecified)	Nrf2 block 16µM
O=C1c2cccc3c(Nc4ccccc4Cl)c([N+](=O)[O-])cc(c23)C(=O)N1CCO	TGFb inhibitor inconclusive, Nrf2 block 13µM (no result: A549 tox)
Cc1ccc(NC(=O)C2=CCN(S(=O)(=O)c3ccc(F)cc3)CC2)cc1	none
Cc1ccc(S(=O)(=O)N2CCCN(C(C)c3nc4ccccc4c(=O)[nH]3)CC2)cc1 (stereo unspecified)	TGFb inhibitor 14.1µM, Nrf2 block inconclusive (no result: ATXN2 expr inh)
COc1cc(OC)cc(-c2nc3ccccc3c(=O)n2OC(=O)c2ccc(Br)cc2)c1	none
Cc1cc(C)c(S(=O)(=O)/N=C2\C=C(Nc3ccc(C(=O)O)cc3)C(=O)c3ccccc32)c(C)c1	TGFb inhibitor inconclusive, ATXN viability inconclusive, HepG2 tox 15.8µM, ATXN2 expr inh 28.2µM
COc1ccc(OC)c(-c2cc(Cl)c3c(c2)CC(CNC(=O)/C=C/c2ccccn2)O3)c1 (stereo unspecified)	none (no result: TGFb inhibitor, A549 tox, HepG2 tox, Nrf2 block, ATXN2 expr inh)
COC(=O)CSCc1nc(-c2ccc(C(=O)OC)cc2)oc1C	ATXN2 expr inh 4.47µM (no result: Nrf2 block)
O=C(Nc1ccc(OCc2cc(=O)n3ccccc3n2)cc1)c1ccccc1Cl	none (no result: ATXN viability, Nrf2 block, ATXN2 expr inh)
CCOc1cc(C2NC(=O)c3c(sc4c3CCN(C)C4)N2)ccc1OC(=O)c1ccccc1Cl (stereo unspecified)	Nrf2 block 8.2µM
CCN(CC)CCC(c1cc(OC)c(OC)c(OC)c1)c1c(OC)cc(OC)c2c(C)cc(=O)oc12 (stereo unspecified)	TGFb inhibitor inconclusive, ATXN viability inconclusive, A549 tox inconclusive
CCCCCC(=O)N/N=C/c1ccc([N+](=O)[O-])o1	TGFb inhibitor inconclusive, HepG2 tox 10µM (no result: Nrf2 block)
COc1ccc(-c2nc(NC(=O)c3cc(C(C)(C)C)nn3C)sc2C)cc1	TGFb inhibitor inconclusive, A549 tox inconclusive, Nrf2 block 18µM
CC[C@H](C)[C@@H](CN[C@H](C)CNC)NCCC(c1ccccc1)c1ccccc1	TGFb inhibitor inconclusive, ATXN viability 32µM, HepG2 tox 22µM, ATXN2 expr inh inconclusive
CC(C)n1ncc2c(C(=O)Nc3cccc(C#N)c3)cc(C3CC3)nc21	TGFb inhibitor inconclusive, ATXN viability inconclusive, A549 tox inconclusive, Nrf2 block inconclusive, ATXN2 expr inh inconclusive
CC1CN(Cc2cc(=O)[nH]c(C(C)C)n2)CC(C)O1 (stereo unspecified)	none
O=C1Nc2ccc(Br)cc2/C1=C/C(=O)c1ccc2c(c1)OCO2	TGFb inhibitor inconclusive, ATXN viability 20µM (no result: ATXN2 expr inh)
CC[C@]12c3[nH]c4ccccc4c3CCN1C(=O)C(CC(=O)NC/C=C(\C)CCC=C(C)C)C[C@@H]2C(=O)N1CCN(C(=O)c2ccco2)CC1 (stereo partly specified)	TGFb inhibitor inconclusive, Nrf2 block 23µM (no result: ATXN viability)
O=C(Nc1cccc(F)c1)c1ccc(S(=O)(=O)NCC2CCCO2)cc1 (stereo unspecified)	Nrf2 block 20.6µM
O=C(c1nn(Cc2ccccc2)c(=O)c2ccccc12)N1CCc2ccccc2C1	TGFb inhibitor inconclusive, A549 tox inconclusive, Nrf2 block 23.1µM
COc1ccc(CN(C(=O)/C=C/C(=O)c2ccc(OC)cc2O)C(C(=O)NC2CCCCC2)c2ccncc2)cc1 (stereo unspecified)	TGFb inhibitor inconclusive, ATXN viability inconclusive
Cc1cc(C)c(S(=O)(=O)Nc2ccc3oc4c(c3c2)CCCC4)cc1C	TGFb inhibitor inconclusive
COc1cc(NC(=O)COCc2cc(-c3ccc(F)cc3)on2)cc(OC)c1OC	TGFb inhibitor inconclusive, ATXN viability inconclusive, Nrf2 block inconclusive
c1ccc(N2CCN(c3c4c(nc5ncnn35)CCC4)CC2)cc1	Nrf2 block 12µM
c1coc(CNc2nc3nonc3nc2NCc2ccco2)c1	TGFb inhibitor inconclusive, Nrf2 block 7.3µM
COc1c(O)ccc(/C=N\NC(=O)c2ccc3c(c2)OCO3)c1[N+](=O)[O-]	Nrf2 block 12µM (no result: ATXN2 expr inh)
COCCN(C)C(=O)c1cnn(-c2ncc3c(n2)-c2ccccc2CC3)c1C	none (no result: TGFb inhibitor, A549 tox, HepG2 tox, Nrf2 block, ATXN2 expr inh)
COc1ccc(-n2cc(CNC3CCN(C)CC3)c(-c3cccc(F)c3)n2)cc1	TGFb inhibitor inconclusive, HepG2 tox 11µM, ATXN2 expr inh inconclusive
CCN(CC)c1ccc(/C=N/NC(=O)c2cccc(S(=O)(=O)N3CCOCC3)c2)c(O)c1	TGFb inhibitor inconclusive, A549 tox inconclusive, Nrf2 block inconclusive, ATXN2 expr inh 1.89µM (no result: ATXN viability)
COc1ccc(CCNc2nc(SCc3ccc(Cl)cc3)nc3ccccc23)cc1OC	none (no result: ATXN viability, Nrf2 block, ATXN2 expr inh)
